Laboratory results: PubChem BioAssay (NCI)
The panel holds about 79,000 compounds, 15% with a hit somewhere; the sample as a whole holds those more often. The source made the active and inactive calls. No stated cut-off is given here; in the data, active means growth inhibition above about 70%; inactive means the rest.

Experiments:
[1] = NCI Yeast Anticancer Drug Screen. Data for the rad52 strain (AID 147);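 further: 0% = growth of vehicle-treated control cultures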; details: S. cerevisiae rad52 mutant growth inhibition, hits give high values
Summary of the method: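 Screen used a yeast mutant impaired in DNA repair. After compound exposure, growth was measured. Values reflect inhibition compared with vehicle-treated cells.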

[2] = NCI Yeast Anticancer Drug Screen. Data for the wt1 strain (AID 149);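 further: 0% = growth of vehicle-treated wt1 cultures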; details: S. cerevisiae wt1 strain (SPY 50644) growth inhibition, hits give high values
Summary of the method: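 Yeast wt1 strain exposed to compounds; growth inhibition measured relative to vehicle-treated controls.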

[3] = NCI Yeast Anticancer Drug Screen. Data for the rad50EPP+ strain (AID 151);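 further: 0% = growth of vehicle-treated control cultures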; details: S. cerevisiae rad50 mutant strain, hits give high values
Summary of the method: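 Exposing the rad50EPP+ strain to each compound, growth was compared with vehicle-only cultures to give inhibition.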

[4] = NCI Yeast Anticancer Drug Screen. Data for the mgt1 strain (AID 153); details: S. cerevisiae mgt1 mutant growth inhibition, hits give high values
Summary of the method: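 Genetically defined yeast (mgt1) treated with compound; inhibition of growth expressed against vehicle-treated controls.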

[5] = NCI Yeast Anticancer Drug Screen. Data for the rad50 strain (AID 155);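 further: 0% = growth of vehicle-only cultures of the same strain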; details: S. cerevisiae rad50 strain growth inhibition, hits give high values
Summary of the method: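 Yeast carrying a defined DNA repair defect were exposed to test compounds, and growth was compared with vehicle-treated controls to give percent inhibition.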

[6] = NCI Yeast Anticancer Drug Screen. Data for the mec2-1 strain (AID 157); details: S. cerevisiae mec2-1 strain, hits give high values
Summary of the method: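 Readout is yeast growth inhibition, normalised to vehicle-treated controls, in the mec2-1 strain exposed to compound.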

[7] = NCI Yeast Anticancer Drug Screen. Data for the rad14 strain (AID 159);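 further: 0% = growth of vehicle-treated control cultures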; details: S. cerevisiae rad14 strain growth inhibition, hits give high values
Summary of the method: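 Yeast cells carrying a defined DNA-repair defect were exposed to compounds, and growth inhibition was calculated relative to vehicle-treated control cultures.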

[8] = NCI Yeast Anticancer Drug Screen. Data for the sgs1 mgt1 strain (AID 161);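 further: 0% = growth of cultures given vehicle only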; details: S. cerevisiae sgs1 mgt1 strain, hits give high values
Summary of the method: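 Compounds are added to genetically altered yeast, and growth is compared with cultures given vehicle alone to give percent inhibition.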

[9] = NCI Yeast Anticancer Drug Screen. Data for the CLN2oe strain (AID 163);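 further: 0% = growth of vehicle-only control cultures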; details: S. cerevisiae CLN2oe strain, hits give high values
Summary of the method: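 Values reflect how much compound exposure reduced yeast growth, referenced to vehicle-exposed cells. Assay organism is a strain with a defined genetic change affecting cell-cycle control.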

[10] = NCI Yeast Anticancer Drug Screen. Data for the cln2 rad14 strain (AID 165);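 further: 0% = growth equal to vehicle treated cultures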; details: S. cerevisiae cln2 rad14 strain, hits give high values
Summary of the method: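 Relative to vehicle controls, growth inhibition of compound-treated cln2 rad14 yeast was recorded.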

[11] = NCI Yeast Anticancer Drug Screen. Data for the bub3 strain (AID 167); details: S. cerevisiae bub3 mutant strain, hits give high values
Summary of the method: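 Compounds were applied to a genetically altered yeast strain carrying a cell-cycle control defect. Growth inhibition was scored against vehicle-treated controls.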

[12] = NCI Yeast Anticancer Drug Screen. Data for the wt2 strain (AID 169);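 further: 0% = growth of vehicle-treated yeast cultures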; details: S. cerevisiae wt2 strain growth inhibition, hits give high values
Summary of the method: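 Values express reduction in yeast growth under compound treatment, referenced to vehicle-treated cells.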

[13] = NCI Yeast Anticancer Drug Screen. Data for the mlh1 strain (AID 171);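 further: 0% = growth of vehicle-treated control cultures of the same strain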; details: S. cerevisiae mlh1 strain growth inhibition, hits give high values
Summary of the method: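 Steps: expose the defined-mutant yeast strain to compound; expose a parallel culture to vehicle; measure growth; express compound effect as inhibition relative to the vehicle culture.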

[14] = NCI Yeast Anticancer Drug Screen. Data for the sgs1 strain (AID 173);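 further: 0% = growth of vehicle-only control cultures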; details: S. cerevisiae sgs1 mutant, hits give high values
Summary of the method: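 Treat defined-mutant yeast with compound; measure growth; calculate inhibition relative to vehicle-treated cells.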

[15] = NCI Yeast Anticancer Drug Screen. Data for the mlh1 rad18 strain (AID 175); details: S. cerevisiae mlh1 rad18 strain growth inhibition, hits give high values
Summary of the method: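 Test agents were incubated with a yeast strain of defined genotype (DNA damage repair defect). Inhibition of growth was derived by comparison with vehicle-exposed cultures.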

[16] = NCI Yeast Anticancer Drug Screen. Data for the rad18 strain (AID 177); details: S. cerevisiae rad18 mutant growth inhibition, hits give high values
Summary of the method: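 A genetically defined yeast mutant impaired in DNA damage repair was treated with test compounds, then its growth was measured against cultures receiving vehicle alone.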

[17] = at 5.0 µM (retest, dose inferred, filed as 0.5)
[18] = at 50.0 µM (retest, dose inferred, filed as 5.0)

Measured: growth inhibition

COC(=O)C1=C(C)NC(C)=C(C(=O)OCCCN2CCC(c3ccccc3)(c3ccccc3)CC2)C1c1cccc([N+](=O)[O-])c1 (stereo unspecified)
active: [1]; at 11.0 µM 97% | [1]; at 33.0 µM 97% | [1]; at 100.0 µM 88% | [2]; at 33.0 µM 98% | [2]; at 100.0 µM 94% | [3]; at 3.7 µM 86% | [3]; at 11.0 µM 88% | [3]; at 33.0 µM 92% | [3]; at 100.0 µM 82% | [4]; at 11.0 µM 98% | [4]; at 33.0 µM 98% | [4]; at 100.0 µM 93% | [5]; at 11.0 µM 97% | [5]; at 33.0 µM 95% | [5]; [18] 99% | [5]; at 50.0 µM 94.5% | [5]; at 100.0 µM 84% | [6]; at 11.0 µM 98% | [6]; at 33.0 µM 98% | [6]; [18] 98% | [6]; at 50.0 µM 95.9% | [6]; at 100.0 µM 92% | [7]; at 3.7 µM 76% | [7]; at 11.0 µM 99% | [7]; at 33.0 µM 98% | [7]; at 100.0 µM 89% | [8]; [18] 98% | [8]; at 50.0 µM 94% | [9]; at 11.0 µM 96% | [9]; at 33.0 µM 98% | [9]; at 100.0 µM 84% | [10]; [18] 98% | [10]; at 50.0 µM 94.2% | [11]; at 11.0 µM 83% | [11]; at 33.0 µM 98% | [11]; [18] 97% | [11]; at 50.0 µM 97% | [11]; at 100.0 µM 90% | [12]; at 11.0 µM 98% | [12]; at 33.0 µM 97% | [12]; at 100.0 µM 91% | [13]; at 11.0 µM 98% | [13]; at 33.0 µM 98% | [13]; at 100.0 µM 92% | [14]; at 11.0 µM 97% | [14]; at 33.0 µM 98% | [14]; at 100.0 µM 91% | [15]; [17] 74% | [15]; [18] 98% | [15]; at 50.0 µM 92.7% | [16]; at 11.0 µM 94% | [16]; at 33.0 µM 97% | [16]; at 100.0 µM 88%
inactive: [1]; at 1.2 µM -8% | [1]; at 3.7 µM 2% | [2]; at 1.2 µM -3% | [2]; at 3.7 µM -5% | [2]; at 11.0 µM 69% | [3]; at 1.2 µM 66% | [4]; at 1.2 µM -5% | [4]; at 3.7 µM 22% | [5]; at 1.2 µM 1% | [5]; at 3.7 µM 48% | [5]; [17] 37% | [6]; at 1.2 µM -1% | [6]; at 3.7 µM 16% | [6]; [17] 9% | [7]; at 1.2 µM 20% | [8]; [17] 50% | [9]; at 1.2 µM -3% | [9]; at 3.7 µM 21% | [10]; [17] 14% | [11]; at 1.2 µM 11% | [11]; at 3.7 µM 16% | [11]; [17] 42% | [12]; at 1.2 µM -4% | [12]; at 3.7 µM 25% | [13]; at 1.2 µM 1% | [13]; at 3.7 µM 51% | [14]; at 1.2 µM -3% | [14]; at 3.7 µM 23% | [16]; at 1.2 µM -7% | [16]; at 3.7 µM 9%

Nc1nc(Cl)c(Cl)c(Cl)n1
inactive: [1]; at 1.2 µM 1% | [1]; at 3.7 µM 8% | [1]; at 11.0 µM 32% | [2]; at 1.2 µM -2% | [2]; at 3.7 µM 1% | [2]; at 11.0 µM 14% | [2]; at 33.0 µM 57% | [3]; at 1.2 µM 0% | [3]; at 3.7 µM 34% | [4]; at 1.2 µM 1% | [4]; at 3.7 µM 5% | [4]; at 11.0 µM 20% | [5]; at 1.2 µM 2% | [5]; at 3.7 µM 3% | [5]; [17] 44% | [5]; at 11.0 µM 17% | [5]; at 33.0 µM 51% | [5]; at 50.0 µM 47.3% | [6]; at 1.2 µM 2% | [6]; at 3.7 µM 14% | [6]; [17] 28% | [6]; at 11.0 µM 42% | [7]; at 1.2 µM 3% | [7]; at 3.7 µM 8% | [7]; at 11.0 µM 30% | [8]; [17] 59% | [8]; at 50.0 µM 32.3% | [9]; at 1.2 µM -1% | [9]; at 3.7 µM 0% | [9]; at 11.0 µM 14% | [9]; at 33.0 µM 30% | [10]; [17] 7% | [10]; at 50.0 µM 13.8% | [11]; at 1.2 µM -4% | [11]; at 3.7 µM 1% | [11]; [17] 27% | [11]; at 11.0 µM 18% | [11]; at 50.0 µM -8.05% | [12]; at 1.2 µM 0% | [12]; at 3.7 µM 4% | [12]; at 11.0 µM 17% | [13]; at 1.2 µM -2% | [13]; at 3.7 µM 3% | [13]; at 11.0 µM 18% | [14]; at 1.2 µM 1% | [14]; at 3.7 µM 14% | [14]; at 11.0 µM 45% | [15]; at 50.0 µM 30.4% | [16]; at 1.2 µM 1% | [16]; at 3.7 µM 5% | [16]; at 11.0 µM 19%
active: [1]; at 33.0 µM 88% | [1]; at 100.0 µM 99% | [2]; at 100.0 µM 99% | [3]; at 11.0 µM 89% | [3]; at 33.0 µM 93% | [3]; at 100.0 µM 99% | [4]; at 33.0 µM 90% | [4]; at 100.0 µM 99% | [5]; [18] 100% | [5]; at 100.0 µM 99% | [6]; at 33.0 µM 99% | [6]; [18] 99% | [6]; at 50.0 µM 72.4% | [6]; at 100.0 µM 99% | [7]; at 33.0 µM 99% | [7]; at 100.0 µM 99% | [8]; [18] 99% | [9]; at 100.0 µM 99% | [10]; [18] 99% | [11]; at 33.0 µM 92% | [11]; [18] 99% | [11]; at 100.0 µM 99% | [12]; at 33.0 µM 80% | [12]; at 100.0 µM 99% | [13]; at 33.0 µM 93% | [13]; at 100.0 µM 99% | [14]; at 33.0 µM 99% | [14]; at 100.0 µM 99% | [15]; [17] 80% | [15]; [18] 99% | [16]; at 33.0 µM 77% | [16]; at 100.0 µM 99%
